rCAG RNA binder – binders of r(CAG) RNA repeats, primary screen, biochemical, fluorescence; r(CAG) RNA repeat, TO-PRO-1 dye displacement fluorescence; inhibition, % at 3 µM; 370,000 tested, 1.3% active; AID 651821, 2012;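 active means inhibition above the plate cutoff, the mean of all test compounds on that plate plus 3 SD, cut at about 35% in these data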;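 further: 0% = DMSO alone and 100% = 100 µM mitoxantrone as full dye displacement; higher means more dye released from RNA so lower well fluorescence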
PRMT1 FP inh – PRMT1 methyltransferase inhibitors, primary screen, biochemical, fluorescence polarization | Protein arginine N-methyltransferase 1 (Homo sapiens), Q99873 | recombinant PRMT1, activity-based probe fluorescence polarization | inhibition, % at 2.79 µM | 370,000 tested, 1.3% active;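 active means inhibition above about 21% made by adding two undisclosed values, limit read from the data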
ABHD5 PLIN5 PPI – ABHD5-PLIN5 interaction inhibitors, primary screen, cell lysate, split luciferase complementation, luminescence. 360,000 tested, 0.78% active. AID 602281, 2012. Perilipin-5 (Homo sapiens) + 1-acylglycerol-3-phosphate O-acyltransferase ABHD5 (Homo …. Split G. princeps luciferase complementation, 4 h. inhibition, % at 4 µM;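 active means inhibition above the mean inhibition across every tested compound plus 3 SD, cut at about 22% in these data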;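 further: 0% = DMSO only wells and the 100% control is not disclosed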
UHRF1 binding – UHRF1 methylated DNA binding inhibitors, primary screen, counter-screen for MBD2 inhibitor project, biochemical, TR-FRET, human UHRF1, single concentration; UHRF1 binding to methylated oligo; inhibition, % at 4.4 µM; 370,000 tested, 0.75% active; in the data active means inhibition above about 21%;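 further: UHRF1 SRA domain binding a hemimethylated CpG hairpin DNA probe; 0% = median of test compound wells and 100% = reference inhibitor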
MBD2 inh – inhibitors of MBD2 binding to methylated DNA, primary screen, biochemical, TR-FRET, DNA-binding domain, human. MBD2 binding to methylated oligonucleotide. inhibition, % at 4.4 µM. 370,000 tested, 0.31% active. AID 686964, 2013; in the data active means inhibition above about 13%
LEDGF integ inh – blockers of LEDGF/p75-dependent integrase strand transfer – biochemical, TR-FRET, high throughput, primary screen; HIV-1 integrase (with human LEDGF/p75); TR-FRET IN-LEDGF/p75 DNA integration, Eu/Cy5; inhibition, % at 3.7 µM; 370,000 tested, 0.64% active; AID 743269, 2014;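 active means inhibition above the screen-wide mean plus 3 SD, cut at about 13% in these data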;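 further: signal is the Cy5 over europium emission ratio at 671 and 618 nm; 0% = plate median of compound wells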
Numbers without * were called inactive; i = inactive; nt = no result given. Rows were chosen to be rich in hits. Some 4.1% of all compounds tested hit in one or more screens of this group.

SMILES	rCAG RNA binder	PRMT1 FP inh	ABHD5 PLIN5 PPI	UHRF1 binding	MBD2 inh	LEDGF integ inh
CCC(Oc1ccccc1)C(=O)NCCOC (configuration not stated)	7	22*	-2	6	10	-11
O=C1C=C(c2ccccc2Oc2ccccc2)C[C@@H](c2ccc(F)cc2)C1	5	-1	-9	22*	11	4
CC(C)NC(=O)c1ccc(CSCc2ccccc2Cl)o1	-8	-6	7	25*	1	-3
CCN(CC)CCCNC(=O)CSc1nc2cccnc2n1C	1	-3	nt	-3	0	3
CCc1ccccc1N1C(=O)CC(Sc2nccc(C)n2)C1=O (configuration not stated)	-2	14	5	0	2	-1
C=CCN1C(=O)N/C(=C/c2ccc(N3CCOCC3)o2)C1=O	0	12	nt	0	-6	1
COc1ccc(CCC(=O)Nc2ccc(N3CCOCC3)cc2)cc1	4	0	-4	31*	13	4
CCN(CC)C(=O)CC[C@@H]1CC[C@]2(CCCN(S(=O)(=O)c3ccccc3)C2)O1	0	-3	nt	-1	3	-1
Cc1ccc2nc(-c3ccccc3)c(CN3CCN(c4ccccc4F)CC3)n2c1	0	3	-1	23*	-1	0
O=S1(=O)c2c(cccc2N2CC[C@H](O)C2)O[C@H]2CCN1C2	2	6	nt	2	-5	-6
CC(CO)(CO)NC(=O)c1ccc(C#Cc2cccc(F)c2)cn1	2	0	nt	3	3	2
CCOc1cccc(-c2nc3cc(C)ccc3o2)c1	2	7	7	26*	11	11
O=C(/C=C/c1ccc(Cl)cc1)N1CCN(CCN2C(=O)c3cccc4cccc(c34)C2=O)CC1	1	-1	-1	31*	-2	-1
CCN1C(=O)[C@@H]2[C@@H]3CN(S(=O)(=O)c4ccc(C)cc4)[C@@H](c4ccccc4)[C@@H]3C(=O)C[C@@H]2C1=O	5	-3	-2	-4	-2	0
COc1ccc(N2CCN(c3ccc4nnc(CCC(=O)Nc5ccc(C)cc5)n4n3)CC2)cc1	2	-4	0	21*	4	0
CC(=O)Nc1ccc(N2C(=O)c3cccc4c(O)ccc(c34)C2=O)cc1	i	109*	-5	-18	-12	-6
O=C(N/N=C/c1ccc(OCc2ccccc2)cc1)c1ccncc1	3	-4	-2	-2	-3	3
Cc1cccc(C)c1NC(=O)c1nc(S(=O)(=O)Cc2ccccc2)ncc1Cl	-2	16	71*	-3	4	5
CCCOC(=O)c1ccc(Oc2c(-c3ccc(O)cc3O)n[nH]c2C)cc1	6	2	3	-3	4	-1
COc1ccc(N2CCN(C(=O)c3oc4ccccc4c3NC(=O)Cc3cccc(OC)c3)CC2)cc1	0	0	-2	24*	4	4
COC(=O)C1=C(C)N(Cc2ccc(Br)cc2)C(=S)NC1c1cccc(OC)c1 (configuration not stated)	4	2	nt	-1	4	0
C=Cc1ncc(OC)c2c1[nH]c1ccccc12	nt	nt	24*	nt	nt	nt
CCNc1ccc([N+](=O)[O-])cc1	-1	-1	-2	41*	-2	3
CCOc1ccc(C(=O)NCC(C)NC(=O)c2ccc(OCC)cc2)cc1 (configuration not stated)	-2	0	-3	24*	6	4
O=C(Cc1ccccc1Cl)NCCN1C(=O)C2C3C=CC(C3)C2C1=O (configuration not stated)	4	2	nt	-2	7	5
SMILES	rCAG RNA binder	PRMT1 FP inh	ABHD5 PLIN5 PPI	UHRF1 binding	MBD2 inh	LEDGF integ inh
CC(=O)Nc1ccc(C(=S)NCCCO)cc1	-5	22*	-6	8	4	-6
COc1ccc(C2(c3ccc(OC)cc3)NC(=O)N(CC(=O)Nc3ccccc3)C2=O)cc1	2	-3	-1	0	-5	3
COc1ccc(OC)c(CNc2c(C=O)c(=O)[nH]c3ccccc23)c1	-6	-1	1	43*	-3	1
COC(=O)C1=C(C)N(C)C(=NCc2ccc3c(c2)OCO3)NC1c1cccc(C(F)(F)F)c1 (configuration not stated)	9	2	nt	7	-1	-2
NC(=O)c1ncn([C@@H]2O[C@H](CNCc3ccccc3OCc3ccc(Cl)cc3Cl)[C@@H](O)[C@H]2O)n1	-1	0	-3	-4	-6	0
CCOC(=O)N/N=C/c1ccccc1F	3	-1	3	-3	-2	-1
CCN(CCNCC(O)COCc1ccc(Cl)cc1)c1cccc(C)c1 (configuration not stated)	-4	-1	18	29*	-4	2
CC1(C)Cc2c(C#N)c(N3CCN(C(=O)c4ccccc4Cl)CC3)nc(-c3ccco3)c2CS1	14	20	29*	2	-2	3
Cc1cc(O)ccc1N=Cc1c(C(F)(F)F)[nH][nH]c1=O	-1	25*	-15	-10	-7	1
COc1ccc(-c2nc3cc(C)c(Br)c(C)n3c2Cc2ccccc2C(F)(F)F)cc1OC	7	3	-2	25*	7	-2
O=C(Nc1ccccc1)OCCN1CCCC12CCC(c1ccccc1)CC2 (configuration not stated)	nt	4	nt	2	6	-1
COc1ccc(C2(c3ccc(OC)cc3)NC(=O)N(CC(=O)Nc3ccc(C(N)=O)cc3)C2=O)cc1	17	2	-18	42*	10	5
CN1CCN(c2ccc(S(=O)(=O)N3CCOCC3)cc2NC(=O)CC(C)(C)C)CC1	3	0	0	61*	1	0
NC(=O)c1ncn([C@@H]2O[C@H](C(=O)N[C@H](Cc3c[nH]c4ccccc34)C(=O)N3CCN(CC(=O)N4CCCC4)CC3)[C@@H](O)[C@H]2O)n1	0	-5	nt	1	-2	-1
COc1cccc(CN(Cc2cccnc2)S(=O)(=O)c2ccc(-n3cnnn3)c(C)c2)c1	-4	-3	5	21*	4	3
CCOC(=O)C1CCCN(C(=O)c2cc(Cl)ccc2Cl)C1 (configuration not stated)	1	0	2	22*	10	0
CCCCNC(=O)N1CCC(c2nc3ccc(Cl)cc3[nH]2)CC1	2	-4	nt	-1	2	-4

Screens from PubChem BioAssay.
